Among the test systems are NCI-H23 lung; NCI-H322M lung; HOP-62 NSCLC; NCI-H460 lung; HOP-92 NSCLC; NCI-H522 lung; A549/ATCC NSCLC; 786-0 renal; COLO 205 colon.
Common to all, as to test: NCI-60 one-dose screen, 48 h (100 = growth as untreated, 0 = no growth, -100 = all killed)
Holding throughout (conditions): 10 µM unless noted

Compounds without any hit were thinned out: in the full panel of roughly 83,000, 20% have a hit.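 Treatment: one concentration, 48 hours, 96-well format. Scoring: percent growth, with anything below 10 considered active.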 Values without a mark were called inactive. Active and inactive are the calls of the source.

As for `O=C1c2cccc3cccc(c23)C(=O)N1C/C=C/c1ccc2c3c(cccc13)C(=O)N(CCO)C2=O`, the growth in the test on NCI-H23 lung was 69.6%; in the test with NCI-H322M lung it was 62.9%; in the test on HOP-62 NSCLC it was 70.6%; with NCI-H460 lung, 72.6%; in the test with HOP-92 NSCLC, 2.53% (active); in the test with NCI-H522 lung, 89.2%. Also, the growth with A549/ATCC NSCLC was 81.2%; with 786-0 renal it was 84.4%; in the test on COLO 205 colon, 68.3%.

On to `COC(=O)c1c2c(c(C)[n+]([O-])c1C)C(=O)C(NCc1cccc(Cl)c1)=CC2=O`, for which the growth in the test with NCI-H23 lung was 14.7%; with NCI-H322M lung, 1.86% (active); in the test on HOP-62 NSCLC it was 41.6%; with NCI-H460 lung it was 10.1%; in the test on HOP-92 NSCLC, 38%; in the test on NCI-H522 lung, -10.4% (active). In addition, the growth with A549/ATCC NSCLC is 6.34% (active); in the test on 786-0 renal, 39.5%; in the test with COLO 205 colon, -50.3% (active).

`C/C(Cc1ccc(Cl)cc1)=C(\c1ccc(OCCCN(C)C)cc1)c1ccc(OC(=O)Cc2ccccc2)cc1`: the growth was 101% in the test on NCI-H23 lung; 92.2% with HOP-62 NSCLC; 110% with NCI-H460 lung; 101% in the test on HOP-92 NSCLC; 70.5% in the test on NCI-H522 lung; 105% with A549/ATCC NSCLC. Also, the values for the growth in the test on 786-0 renal and in the test on COLO 205 colon were 104% and 112%, respectively.

Turning to `COc1ccc(C(=O)c2cc3c(N)c(C(=O)Nc4ccccc4)sc3nc2C)cc1`, the growth in the test on NCI-H23 lung was 36.1%; with NCI-H322M lung, 63%; with HOP-62 NSCLC it was 44.8%; in the test on NCI-H460 lung it was 6.22% (active); in the test on HOP-92 NSCLC, 82.2%; in the test with NCI-H522 lung, 9.62% (active). In addition, the figures for the growth with 786-0 renal and with COLO 205 colon were 46.4% and 7.64% (active), respectively.

`CCN1C(=O)N(CC)C2C1N=C(SCc1ccc(Cl)cc1)N2/N=C/C=C/c1ccccc1OC` (stereo not drawn): the growth in the test on NCI-H23 lung is 78.2%; in the test on NCI-H322M lung it was 97.1%; with HOP-62 NSCLC, 70%; in the test with NCI-H460 lung it was 85.6%; with HOP-92 NSCLC, 50.6%; in the test on NCI-H522 lung, 34.1%. For the same molecule, the values for the growth with A549/ATCC NSCLC, with 786-0 renal and in the test on COLO 205 colon were 53.7%, 86.2% and 59.7%, respectively.

As for `COc1ccc(C#Cc2ccc(=O)oc2-c2cc(OC)c(OC)c(OC)c2)cc1O`, the growth with NCI-H23 lung is 45.7%; with HOP-62 NSCLC, 28.6%; in the test with NCI-H460 lung, 15.3%; with HOP-92 NSCLC it was 48.4%; in the test on NCI-H522 lung, 20.6%; with A549/ATCC NSCLC, 42.6%. Moreover, the growth is 54.3% in the test on 786-0 renal and 69.4% with COLO 205 colon.

Consider `O=C(Nc1ccc(Br)cc1)C1=NCCCCN1`, for which the growth with NCI-H23 lung is 85.1%; with NCI-H322M lung it was 98.1%; with HOP-62 NSCLC, 74.7%; with NCI-H460 lung, 89.5%; in the test on HOP-92 NSCLC, 102%; in the test with NCI-H522 lung it was 82.9%. The growth was 90.5% in the test with A549/ATCC NSCLC, 96.2% with 786-0 renal and 110% in the test with COLO 205 colon.

With `O=C1c2ccccc2C(=O)c2c1c(C(=O)NCc1ccccc1)c1ccccn21`, the growth in the test on NCI-H23 lung is 101%; in the test on NCI-H322M lung, 99.4%; in the test with HOP-62 NSCLC it was 94.4%; with NCI-H460 lung, 107%; with HOP-92 NSCLC, 91.7%; with NCI-H522 lung, 73.4%. For the same molecule, the growth in the test with A549/ATCC NSCLC was 76.8%; in the test with 786-0 renal it was 94.5%; with COLO 205 colon, 108%.

`COc1ccc2c(c1)c(-c1nc(-c3c[nH]c4ncccc34)cs1)cn2CCO`: the growth in the test on NCI-H23 lung was 62.5%; in the test with NCI-H322M lung, 47.6%; in the test on HOP-62 NSCLC, 53.7%; in the test on NCI-H460 lung it was 46.3%; in the test on HOP-92 NSCLC, 48.6%; with NCI-H522 lung it was 36.8%. Besides, the growth in the test on A549/ATCC NSCLC was 66.9%; in the test with 786-0 renal, 59.5%; in the test with COLO 205 colon, 56.9%.

As to `CCn1cc(CNc2ccc(C(=O)Nc3cc4cc(OC)c(OC)cc4c(C)n3)cc2)cn1`, the growth is 43.3% in the test with NCI-H23 lung; 103% in the test on NCI-H322M lung; 39.6% in the test on HOP-62 NSCLC; 86.7% in the test with NCI-H460 lung; 59.5% with HOP-92 NSCLC; 9.72% (active) in the test with NCI-H522 lung. In addition, the growth in the test on A549/ATCC NSCLC was 48.1%; with 786-0 renal, 70.4%; in the test on COLO 205 colon, 42.1%.

Take `Fc1cccc(-c2ccc3c(c2)C2(CCNCC2)CN3)c1`: the growth was 92.1% in the test with NCI-H23 lung; 101% in the test with NCI-H322M lung; 105% in the test with HOP-62 NSCLC; 106% in the test with NCI-H460 lung; 90.4% in the test with NCI-H522 lung; 99.9% in the test with A549/ATCC NSCLC. Besides, the growth in the test with 786-0 renal was 98.5%; in the test on COLO 205 colon it was 107%.

For the molecule `CCO/C=N/C1=C(C#N)C(c2ccc(F)cc2)c2sc3c(F)cccc3c2O1` (stereo not drawn), the growth in the test with NCI-H23 lung is 61.2%; in the test on NCI-H322M lung, 65.4%; in the test on HOP-62 NSCLC, 50.9%; with NCI-H460 lung it was 16.3%; with HOP-92 NSCLC, 58.8%; in the test with NCI-H522 lung, -22% (active). The growth was 40.6% in the test with A549/ATCC NSCLC, 35.2% in the test with 786-0 renal and 78.3% in the test on COLO 205 colon.

Turning to `O=C1NC(=O)/C(=C/c2c(-c3ccccc3)nc3sc(COc4ccccc4)nn23)S1`, the growth was 86% in the test on NCI-H23 lung; 96% with NCI-H322M lung; 102% with HOP-62 NSCLC; 102% in the test with NCI-H460 lung; 66.4% in the test on HOP-92 NSCLC; 83.6% in the test with NCI-H522 lung. The growth is 96.6% in the test with A549/ATCC NSCLC, 81.6% in the test with 786-0 renal and 132% with COLO 205 colon.

As to `O=C(CSc1nnc(-c2cc(-c3ccccc3)nc3ccccc23)n1-c1ccccc1)Nc1ccc(C(=O)/C=C/c2ccc(Cl)cc2)cc1`, the growth in the test on NCI-H23 lung is 96.1%; in the test on NCI-H322M lung, 93.1%; in the test on HOP-62 NSCLC, 93%; with NCI-H460 lung it was 102%; in the test on HOP-92 NSCLC, 82.1%; in the test with NCI-H522 lung it was 71.8%. The growth is 84.4% in the test with A549/ATCC NSCLC, 96.3% in the test on 786-0 renal and 99.6% with COLO 205 colon.

With `Cc1ccc(/C=C/C(=O)c2ccc(-n3cc(CN4CCN(c5cc6c(cc5F)c(=O)c(C(=O)O)cn6C5CC5)CC4)nn3)cc2)cc1`, the growth is 81.5% in the test with NCI-H23 lung; 94.3% with NCI-H322M lung; 81.3% with HOP-62 NSCLC; 89.7% in the test with NCI-H460 lung; 76.2% in the test with HOP-92 NSCLC; 88.6% with NCI-H522 lung. Also, the growth in the test with A549/ATCC NSCLC was 93.5%; in the test with 786-0 renal, 64.9%; in the test on COLO 205 colon, 101%.

Turning to `O=c1cc(-c2ccccc2)[nH]c2ncc(-c3ccc(F)cc3)n12`, the growth in the test on NCI-H23 lung is 72.2%; with NCI-H322M lung, 94.2%; in the test on HOP-62 NSCLC, 67.7%; in the test with NCI-H460 lung, 47.4%; in the test on HOP-92 NSCLC, 54.9%; with NCI-H522 lung, 36%. Further, the growth is 66.2% with A549/ATCC NSCLC, 79.5% in the test on 786-0 renal and 77.4% with COLO 205 colon.

For `C=C1C(=O)O[C@H]2[C@H]1CC/C(COC(=O)c1cc3cc(Cl)ccc3[nH]1)=C\CC[C@@]1(C)O[C@@H]21`, the growth in the test with NCI-H23 lung was -64.9% (active); in the test on NCI-H322M lung, 44.3%; in the test on HOP-62 NSCLC it was -63.6% (active); with NCI-H460 lung, 6.97% (active); in the test on HOP-92 NSCLC, -80.3% (active); in the test on NCI-H522 lung it was -81.1% (active). Besides, the growth with A549/ATCC NSCLC is -67.5% (active); in the test on 786-0 renal, -90.5% (active); with COLO 205 colon it was -77.6% (active).

Regarding `COc1cccc(/C=N/NC(=O)c2ccccc2N2CCCC2)c1O`, the growth was 53.3% with NCI-H23 lung; 49.6% in the test with NCI-H322M lung; 46.9% in the test with HOP-62 NSCLC; 20.9% in the test on NCI-H460 lung; 47.6% in the test on HOP-92 NSCLC; -34.1% (active) with NCI-H522 lung. Further, the growth with A549/ATCC NSCLC was 70.5%; in the test with 786-0 renal it was 53.4%; with COLO 205 colon, 54.3%.

These data come from PubChem BioAssay (NCI).
